The panel holds about 83,000 compounds, 20% with a hit somewhere; the sample as a whole holds those more often.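 Percent growth is the endpoint: 0 to 100 indicates growth inhibition (40 means 60% inhibition), 0 means no net growth, and negative values indicate cell death.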 Values without a mark were called inactive. Activity calls are given as the source filed them. The calls were made as follows: active = growth percent below 10; inactive = the rest.

Some test systems named below: NCI-H23 lung; NCI-H226 lung; NCI-H322M lung; HOP-62 NSCLC; NCI-H460 lung; HOP-92 NSCLC; NCI-H522 lung; A549/ATCC NSCLC; 786-0 renal; COLO 205 colon; DU-145 prostate; K-562 leukemia; MALME-3M melanoma; MDA-MB-231 breast; RXF 393 renal; SF-268 CNS; SF-295 CNS; SF-539 CNS; UACC-257 melanoma; M14 melanoma.
Assay in all cases: NCI-60 one-dose screen, 48 h (100 = growth as untreated, 0 = no growth, -100 = all killed)
Common to all, as to details: 10 µM

For `Cc1ccc2c3c(cccc13)-c1ccccc1C2=O`, the growth with NCI-H23 lung is 86.5%; in the assay with NCI-H226 lung it was 91.1%; in the assay on NCI-H322M lung, 92.4%; in the assay with HOP-62 NSCLC it was 93.6%; in the assay with NCI-H460 lung, 96.2%; in the assay with HOP-92 NSCLC, 108%. Moreover, the growth with NCI-H522 lung is 67.1%; in the assay on A549/ATCC NSCLC it was 81.8%; in the assay with 786-0 renal, 99.4%; in the assay on COLO 205 colon, 93.9%; with DU-145 prostate, 101%; in the assay with K-562 leukemia it was 108%. Moreover, the growth in the assay on MALME-3M melanoma is 110%; in the assay on MDA-MB-231 breast, 95.5%; in the assay with RXF 393 renal, 105%; in the assay with SF-268 CNS, 95.7%; in the assay with SF-295 CNS, 95.1%; in the assay with SF-539 CNS, 97.2%. The growth is 101% in the assay with UACC-257 melanoma and 98.6% in the assay on M14 melanoma.
For the molecule `COc1cc2c3c(cccc3c1)C(=O)N(CCN1CCCC1)C2=O`, the growth was 32.5% with NCI-H23 lung; 0.818% (active) with NCI-H226 lung; 13.6% in the assay with NCI-H322M lung; 25.7% in the assay with HOP-62 NSCLC; -22% (active) in the assay on NCI-H460 lung; -8.44% (active) with HOP-92 NSCLC. In addition, the growth in the assay on NCI-H522 lung is -11% (active); in the assay with A549/ATCC NSCLC, 6.08% (active); in the assay on 786-0 renal it was 36.1%; in the assay with COLO 205 colon, 4.92% (active); in the assay on DU-145 prostate, 15.1%; in the assay on K-562 leukemia, 4.01% (active). The growth with MALME-3M melanoma was -21.7% (active); with MDA-MB-231 breast, 29.1%; in the assay on RXF 393 renal it was 10.9%; in the assay with SF-268 CNS, 28.2%; with SF-295 CNS it was 40.2%; with SF-539 CNS it was 30.1%. Further, the growth with UACC-257 melanoma was -10.4% (active); in the assay with M14 melanoma it was 25.7%.
Take `COc1ccc(-c2oncc2-c2cc(OC)c3c(c2)OCO3)cc1`: the growth in the assay with NCI-H23 lung was 47.7%; in the assay on NCI-H226 lung, 77.5%; in the assay with NCI-H322M lung, 39%; in the assay with HOP-62 NSCLC it was 33.2%; with NCI-H460 lung, 11.5%; in the assay on HOP-92 NSCLC, -3.69% (active). The growth in the assay with NCI-H522 lung was 3.28% (active); with A549/ATCC NSCLC, 27.7%; in the assay on 786-0 renal, 36.6%; in the assay on COLO 205 colon, 15%; in the assay on DU-145 prostate, 34.2%; in the assay on K-562 leukemia, 13.8%. The growth in the assay on MALME-3M melanoma is 52.4%; in the assay on MDA-MB-231 breast it was 54.1%; in the assay with RXF 393 renal, 17.4%; in the assay with SF-268 CNS, 50.2%; in the assay on SF-295 CNS it was 12.3%; in the assay with SF-539 CNS it was -16% (active). For the same molecule, the growth with UACC-257 melanoma is 45.1%; in the assay on M14 melanoma, 13.1%.
With `COc1cc2nc(Sc3sc(N)nc3C)n(-c3ccc(Oc4ccccc4)cc3)c(=O)c2cc1OC`, the growth in the assay on NCI-H23 lung is 90.6%; with NCI-H226 lung, 89.7%; with NCI-H322M lung it was 123%; in the assay on HOP-62 NSCLC, 110%; with NCI-H460 lung, 99.5%; with HOP-92 NSCLC, 79.5%. Besides, the growth with NCI-H522 lung was 83.7%; in the assay with A549/ATCC NSCLC it was 83.3%; with 786-0 renal it was 80%; in the assay on COLO 205 colon, 76%; in the assay on DU-145 prostate it was 98.3%; in the assay with K-562 leukemia, 78.6%. In addition, the growth was 98.3% with MALME-3M melanoma; 90.1% in the assay on MDA-MB-231 breast; 85.9% in the assay with RXF 393 renal; 102% with SF-268 CNS; 85.4% with SF-295 CNS; 81.3% with SF-539 CNS. Also, the growth is 89.7% in the assay with UACC-257 melanoma and 81.6% with M14 melanoma.
For `CCOc1cc(Br)c(C(C)NC(=O)c2cccc(OC)c2)cc1OCC` (stereo not given), the growth is 79.7% in the assay on NCI-H23 lung; 89.2% in the assay on NCI-H226 lung; 94.3% in the assay with NCI-H322M lung; 87.3% in the assay on HOP-62 NSCLC; 78.1% in the assay on NCI-H460 lung; 8.9% (active) with HOP-92 NSCLC. Further, the growth is 83.6% in the assay with NCI-H522 lung; 76.6% with A549/ATCC NSCLC; 68.1% in the assay with 786-0 renal; 23.8% in the assay on COLO 205 colon; 93.4% in the assay on DU-145 prostate; 8.6% (active) in the assay on K-562 leukemia. Moreover, the growth in the assay with MALME-3M melanoma is -9.34% (active); with MDA-MB-231 breast, 39%; with RXF 393 renal, 41.6%; with SF-268 CNS it was 75.5%; in the assay with SF-295 CNS it was 92.1%; with SF-539 CNS, 76.2%. Besides, the growth in the assay with UACC-257 melanoma was -66.9% (active); in the assay with M14 melanoma, -67.2% (active).
`CCOC(=O)Cn1nnc(-c2ccc(OCc3ccccc3F)cc2)n1`: the growth is 89% in the assay with NCI-H23 lung; 103% in the assay with NCI-H226 lung; 98.7% in the assay with NCI-H322M lung; 87.1% with HOP-62 NSCLC; 102% in the assay with NCI-H460 lung; 75.5% in the assay with HOP-92 NSCLC. Besides, the growth in the assay on NCI-H522 lung was 52.3%; with A549/ATCC NSCLC, 90.8%; in the assay on 786-0 renal, 97.2%; with COLO 205 colon, 103%; with DU-145 prostate, 103%; with K-562 leukemia it was 53%. The growth in the assay on MALME-3M melanoma was 36.9%; with MDA-MB-231 breast, 104%; with RXF 393 renal, 79.9%; in the assay on SF-268 CNS, 82.8%; in the assay on SF-295 CNS, 91.7%; with SF-539 CNS it was 92.4%. Besides, the growth in the assay with UACC-257 melanoma is 87.5%; in the assay on M14 melanoma it was 75.1%.
With `Cc1nc2ccc(-n3c(-c4ccc(Cl)cc4)nc4ccccc4c3=O)cc2n1Cc1ccccc1`, the growth with NCI-H23 lung is 87.8%; with NCI-H226 lung, 87.8%; with NCI-H322M lung, 96.5%; with HOP-62 NSCLC it was 81.9%; in the assay on NCI-H460 lung it was 102%; in the assay on HOP-92 NSCLC, 80.3%. For the same molecule, the growth in the assay with NCI-H522 lung is 74.2%; in the assay on A549/ATCC NSCLC, 79.6%; in the assay with 786-0 renal, 105%; in the assay on COLO 205 colon it was 93.8%; in the assay with DU-145 prostate, 95.2%; with K-562 leukemia, 85.6%. For the same molecule, the growth was 89.4% in the assay with MALME-3M melanoma; 88.1% in the assay on MDA-MB-231 breast; 104% with RXF 393 renal; 92.4% in the assay with SF-268 CNS; 90.2% in the assay with SF-295 CNS; 96.8% in the assay on SF-539 CNS. Besides, the growth was 78.2% in the assay with UACC-257 melanoma and 95.1% in the assay with M14 melanoma.
Take `CCOC(=O)C1=C(Nc2ccc(OC)cc2)C(N)=NC1=N`: the growth in the assay on NCI-H23 lung is 52.6%; in the assay with NCI-H226 lung, 42.9%; with NCI-H322M lung, 50.2%; in the assay on HOP-62 NSCLC, 52.4%; with NCI-H460 lung it was 22.2%; in the assay on HOP-92 NSCLC, 48.4%. The growth in the assay on NCI-H522 lung is 42%; in the assay with A549/ATCC NSCLC it was 31.8%; in the assay with 786-0 renal, 59.3%; with COLO 205 colon it was -10.1% (active); in the assay on DU-145 prostate, 44.1%; with K-562 leukemia, 19%. Moreover, the growth was 31.9% in the assay with MALME-3M melanoma; 67.5% in the assay on MDA-MB-231 breast; 46.7% with RXF 393 renal; 60% in the assay on SF-268 CNS; 54.8% in the assay on SF-295 CNS; 25% with SF-539 CNS. Besides, the growth in the assay with UACC-257 melanoma is 44.9%; in the assay on M14 melanoma it was 27.3%.
